According to PubChem BioAssay (EPA / NIEHS):
Records with an inconclusive call do not appear. Calls of active or inactive are those of the source. How the source made its calls, unless noted: active means hit-call score of the fitted dose curve at least 0.9, where 1 is the maximum; inactive means score below 0.9.

What was measured:
[1] = molecular target: Nuclear respiratory factor 1 (Homo sapiens) (UniProt Q16656); experiment: ATG_NRF1_CIS: Attagene CIS-FACTORIAL HepG2 Assay for human Nuclear Respiratory Factor 1 (NRF1) Orphan Gene (AID 2282987); settings: HepG2 NRF1 cis-element reporter, Attagene multiplex; actives raise or lower the signal
Outline: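 Endogenous NRF1-driven reporter transcription measured in transiently transfected human HepG2 liver cells. Readout: reporter mRNA by RT-PCR and capillary electrophoresis with fluorescence detection, 24 h post-dosing. Gain or loss of signal fitted relative to DMSO baseline.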

[2] = ATG_NFI_CIS: Attagene CIS-FACTORIAL HepG2 Assay for human Nuclear Factor I (NFI) (AID 2282989); settings: HepG2 cis-regulatory reporter, NFI response element transcription; actives raise or lower the signal
Outline: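 Read-out: reporter mRNA via RT-PCR plus capillary electrophoresis with fluorescence detection. Transiently transfected HepG2 (endogenous TF activity on cis promoters), 24 h compound exposure; gain or loss of signal fitted against DMSO.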

[3] = molecular target: Myc proto-oncogene protein (Homo sapiens) (UniProt P01106); experiment: ATG_Myc_CIS: Attagene CIS-FACTORIAL HepG2 Assay for human Myelocytomatosis (Myc) Proto-Oncogene Transcription Factor (AID 2282990); settings: HepG2, Attagene cis-reporter transcription factor activity; actives raise or lower the signal
Outline: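 After 24 h chemical treatment of HepG2 cells carrying multiplexed cis-regulated reporter constructs, reporter transcripts quantified by RT-PCR and capillary electrophoresis of fluorescent fragments. Gain or loss fitted against DMSO baseline.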

[4] = ATG_NRF2_ARE_CIS: Attagene CIS-FACTORIAL HepG2 Assay for human Nuclear Factor Erythroid 2 Related Factor 2 (NFR2) response to Antioxidant Response Elements (ARE) (AID 2282992); settings: HepG2 Attagene ARE/NRF2 reporter, transcription factor activity; actives raise or lower the signal
Outline: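 HepG2 cells transiently transfected with multiplexed cis-element reporter constructs, 24 h after chemical dosing; reporter mRNA quantified by RT-PCR, fluorescent primer extension, HpaI digestion and capillary electrophoresis. Bidirectional fit relative to DMSO.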

[5] = ATG_Oct_MLP_CIS: Attagene CIS-FACTORIAL HepG2 Assay for human Octamer-Binding Transcription Factor (Oct) (AID 2282993); settings: HepG2 Attagene cis-factorial Oct reporter, mRNA; actives raise or lower the signal
Outline: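 Read-out: reporter mRNA via RT-PCR plus capillary electrophoresis of 6-FAM-labelled fragments. Transiently transfected HepG2, 24 h exposure, endogenous TF activity on cis elements. Gain or loss of signal fitted relative to DMSO.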

[6] = molecular target: Cellular tumor antigen p53 (Homo sapiens) (UniProt P04637); experiment: ATG_p53_CIS: Attagene CIS-FACTORIAL HepG2 Assay for human p53 Transcription Factor (AID 2282994); settings: HepG2 p53 cis-element reporter, Attagene mRNA; actives raise or lower the signal
Outline: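 HepG2 cells transiently transfected with cis-regulated multiple reporter transcription units, dosed 24 h. Reporter mRNA measured by RT-PCR, 6-FAM primer extension, HpaI digestion and capillary electrophoresis; bidirectional fit relative to DMSO.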

[7] = molecular target: human Peroxisome Proliferator-activated Receptor alpha (PPARa), PPARA (gene 5465) (UniProt Q07869); experiment: ATG_PPARa_TRANS: Attagene TRANS-FACTORIAL HepG2 Assay for human Peroxisome Proliferator-activated Receptor alpha (PPARa) (AID 2283001; active means hit-call score of the fitted dose curve at least 0.9, where 1 is the maximum)
Outline: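 Reporter transcripts from GAL4-UAS units in transfected HepG2 were quantified 24 h after dosing. Detection used reverse transcription, PCR, fluorescent primer extension and capillary electrophoresis, with DMSO as baseline.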

[8] = molecular target: Retinoic acid receptor alpha (Homo sapiens) (UniProt P10276); experiment: ATG_RARa_TRANS: Attagene TRANS-FACTORIAL HepG2 Assay for human Retinoic Acid Receptor alpha (RARa) (AID 2283005; active means hit-call score of the fitted dose curve at least 0.9, where 1 is the maximum)
Outline: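 Reporter transcripts, measured by RT-PCR with fluorescent labeling and capillary electrophoresis after 24 h dosing, reflect activity of an exogenous human RARa–GAL4 fusion in transiently transfected HepG2. Fitted for increase relative to DMSO.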

[9] = ATG_NF_kB_CIS: Attagene CIS-FACTORIAL HepG2 Assay for human Nuclear Factor Kappa B (NF-kB) (AID 2282991); settings: HepG2 Attagene cis-factorial NF-kB reporter mRNA; actives raise or lower the signal
Outline: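 Read-out: reporter transcript levels quantified by RT-PCR plus capillary electrophoresis of 6-FAM-labelled, HpaI-cut fragments. Transfected HepG2 cells, 24 h compound exposure, endogenous NF-kB-driven cis element; gain or loss scored versus DMSO.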

[10] = molecular target: human Peroxisome Proliferator-activated Receptor delta (PPARd), PPARD (gene 5467) (UniProt Q03181); experiment: ATG_PPARd_TRANS: Attagene TRANS-FACTORIAL HepG2 Assay for human Peroxisome Proliferator-activated Receptor delta (PPARd) (AID 2283002; active means hit-call score of the fitted dose curve at least 0.9, where 1 is the maximum)
Outline: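 Read-out is induced reporter mRNA, quantified by RT-PCR with fluorescent labelling and capillary electrophoresis after 24 h dosing. Cells are HepG2 transiently carrying multiple GAL4-UAS reporter units driven by exogenous NR-GAL4 chimeras; DMSO serves as baseline.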

[11] = molecular target: Peroxisome proliferator-activated receptor gamma (Homo sapiens) (UniProt P37231); experiment: ATG_PPARg_TRANS: Attagene TRANS-FACTORIAL HepG2 Assay for human Peroxisome Proliferator-activated Receptor-gamma (PPARg) (AID 2283007; active means hit-call score of the fitted dose curve at least 0.9, where 1 is the maximum)
Outline: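 Read-out: reporter mRNA induction, detected by fluorescence after RT-PCR and capillary electrophoresis. Transiently transfected human HepG2 liver cells carrying a chimeric NR-Gal4 construct were dosed for 24 h; activity was fitted upward relative to DMSO.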

[12] = molecular target: Nuclear receptor subfamily 1 group I member 2 (Homo sapiens) (UniProt O75469); experiment: ATG_PXR_TRANS: Attagene TRANS-FACTORIAL HepG2 Assay for human Pregnane X Receptor (PXR) (AID 2283008; active means hit-call score of the fitted dose curve at least 0.9, where 1 is the maximum)
Outline: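 HepG2 cells transiently transfected with GAL4-UAS reporter units and PXR-Gal4 chimera, exposed 24 h. Reporter mRNA quantified by RT-PCR, fluorescent labelling, HpaI digestion and capillary electrophoresis; gain of signal vs DMSO.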

[13] = molecular target: human Retinoic Acid Receptor gamma (RARg), RARG (gene 5916) (UniProt P13631); experiment: ATG_RARg_TRANS: Attagene TRANS-FACTORIAL HepG2 Assay for human Retinoic Acid Receptor gamma (RARg) (AID 2283009; active means hit-call score of the fitted dose curve at least 0.9, where 1 is the maximum)
Outline: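 HepG2 cells transiently transfected with multiplexed reporter units expressing chimeric RARg-GAL4 and GAL4-UAS-driven reporters; 24 h compound exposure. Reporter mRNA quantified by RT-PCR with fluorescent labelling and capillary electrophoresis; gain-of-signal fitted relative to DMSO baseline.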

[14] = BSK_3C_TissueFactor: BioMAP Diversity Plus: 3C Assay for Tissue Factor Biomarker Activity (AID 2282997); settings: BioMAP 3C HUVEC, tissue factor biomarker readout; actives raise or lower the signal
Outline: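 ELISA read-out of Tissue Factor levels on human umbilical vein endothelium collected 24 h after chemical dosing. Gain or loss of signal was fitted relative to DMSO.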

[15] = BSK_3C_uPAR: BioMAP Diversity Plus: 3C Assay for Urokinase-type plasminogen activator receptor (uPAR) Biomarker Activity (AID 2282998); settings: BioMAP 3C HUVEC, uPAR biomarker ELISA; actives raise or lower the signal
Outline: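 HUVEC primary cells; 24 h post-dose; uPAR by ELISA; gain or loss of signal fitted bidirectionally vs DMSO baseline.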

[16] = BSK_3C_VCAM1: BioMAP Diversity Plus: 3C Assay for Vascular cell adhesion molecule 1 (VCAM1) Biomarker Activity (AID 2282999); settings: BioMAP 3C HUVEC, VCAM1 ELISA, cytokine-stimulated; actives raise or lower the signal
Outline: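 Endothelial cells from human umbilical vein are treated with test chemical. At 24 h, VCAM-1 is measured by ELISA, and responses in either direction are fitted relative to DMSO.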

[17] = BSK_4H_Eotaxin3: BioMAP Diversity Plus: 4H Assay for Eotaxin 3 Biomarker Activity (AID 2283000); settings: primary human endothelial cells (HUVEC); actives raise or lower the signal
Outline: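 Chemicals were added to human umbilical vein endothelium cultures, and Eotaxin-3 was quantified by ELISA at 24 h. Values were derived by bidirectional fitting with DMSO serving as negative control and activity baseline.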

[18] = BSK_3C_Proliferation: Cell Proliferation Assessment in the BioMAP Diversity Plus: 3C Assay (AID 2283006); settings: primary human endothelial cells (HUVEC)
Outline: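 Human umbilical vein endothelial cells were grown sub-confluent and exposed to chemical for 48 h, then fixed with 10% TCA and stained with 0.1% sulforhodamine B; absorbance at 560 nm gave relative cell number, fitted bidirectionally against DMSO baseline.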

[19] = read-out: Intercellular Adhesion Molecule 1 (ICAM1), ICAM1 (gene 3383); experiment: BSK_3C_ICAM1: BioMAP Diversity Plus: 3C Assay for Intercellular Adhesion Molecule 1 (ICAM1) Biomarker Activity (AID 2283003); settings: primary human endothelial cells (HUVEC); actives raise or lower the signal
Outline: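 Primary human umbilical vein endothelial cells in the BioMAP 3C system were exposed to chemicals for 24 h, then ICAM-1 was quantified by ELISA. Activity was fitted bidirectionally against the DMSO negative control baseline.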

[20] = molecular target: human Retinoic Acid Receptor beta (RARb), RARB (gene 5915) (UniProt P10826); experiment: ATG_RARb_TRANS: Attagene TRANS-FACTORIAL HepG2 Assay for human Retinoic Acid Receptor beta (AID 2283004; active means hit-call score of the fitted dose curve at least 0.9, where 1 is the maximum)
Outline: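 Transient transfection of HepG2 with multiple reporter units → chemical dosing, 24 h → total RNA isolation → RT with oligo(dT) → reporter-specific PCR, 6-FAM primer extension, HpaI digest → capillary electrophoresis. Positive direction vs DMSO control.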

Measured: AC50

Sequence of Retinoic acid receptor alpha (Homo sapiens) (P10276 whole entry, looked up, the tested form may be a part): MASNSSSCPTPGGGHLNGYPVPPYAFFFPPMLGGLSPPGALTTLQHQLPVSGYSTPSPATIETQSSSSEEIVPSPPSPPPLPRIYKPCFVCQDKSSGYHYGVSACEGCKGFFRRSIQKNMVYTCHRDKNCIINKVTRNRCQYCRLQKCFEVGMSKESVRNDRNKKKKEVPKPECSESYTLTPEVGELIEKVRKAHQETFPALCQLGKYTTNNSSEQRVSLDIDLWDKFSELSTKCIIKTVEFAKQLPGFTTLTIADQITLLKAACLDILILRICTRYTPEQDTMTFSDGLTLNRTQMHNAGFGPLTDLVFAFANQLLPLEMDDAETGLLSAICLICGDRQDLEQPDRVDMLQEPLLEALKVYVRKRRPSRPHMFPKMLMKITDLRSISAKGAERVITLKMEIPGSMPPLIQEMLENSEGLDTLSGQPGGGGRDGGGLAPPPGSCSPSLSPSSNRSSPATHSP
Sequence of Cellular tumor antigen p53 (Homo sapiens) (P04637 whole entry, looked up): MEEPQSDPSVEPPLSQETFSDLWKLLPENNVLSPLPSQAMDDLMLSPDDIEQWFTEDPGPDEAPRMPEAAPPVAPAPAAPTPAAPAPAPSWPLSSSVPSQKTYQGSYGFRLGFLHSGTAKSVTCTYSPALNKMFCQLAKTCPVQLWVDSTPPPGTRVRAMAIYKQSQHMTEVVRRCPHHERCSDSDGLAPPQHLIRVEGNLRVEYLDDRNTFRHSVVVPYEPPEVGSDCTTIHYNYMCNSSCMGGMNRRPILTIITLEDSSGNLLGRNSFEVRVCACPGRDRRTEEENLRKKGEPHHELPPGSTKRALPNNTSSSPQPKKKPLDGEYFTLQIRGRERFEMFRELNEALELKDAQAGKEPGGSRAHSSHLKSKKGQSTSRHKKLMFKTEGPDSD
Sequence of human Peroxisome Proliferator-activated Receptor alpha (PPARa), PPARA (gene 5465) (Q07869 whole entry, looked up, the tested form may be a part): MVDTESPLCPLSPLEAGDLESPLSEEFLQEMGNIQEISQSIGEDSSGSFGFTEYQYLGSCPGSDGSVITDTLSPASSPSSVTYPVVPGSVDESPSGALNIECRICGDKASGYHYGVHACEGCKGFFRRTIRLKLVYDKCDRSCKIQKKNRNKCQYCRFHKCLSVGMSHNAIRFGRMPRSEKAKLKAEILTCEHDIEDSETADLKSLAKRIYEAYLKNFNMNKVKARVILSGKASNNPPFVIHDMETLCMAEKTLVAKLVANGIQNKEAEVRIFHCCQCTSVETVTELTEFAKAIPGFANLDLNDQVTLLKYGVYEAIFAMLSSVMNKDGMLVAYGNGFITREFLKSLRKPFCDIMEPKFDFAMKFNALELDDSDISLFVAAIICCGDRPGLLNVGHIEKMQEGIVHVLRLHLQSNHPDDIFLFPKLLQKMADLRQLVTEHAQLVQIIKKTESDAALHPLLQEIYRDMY
Sequence of human Retinoic Acid Receptor beta (RARb), RARB (gene 5915) (P10826 whole entry, looked up): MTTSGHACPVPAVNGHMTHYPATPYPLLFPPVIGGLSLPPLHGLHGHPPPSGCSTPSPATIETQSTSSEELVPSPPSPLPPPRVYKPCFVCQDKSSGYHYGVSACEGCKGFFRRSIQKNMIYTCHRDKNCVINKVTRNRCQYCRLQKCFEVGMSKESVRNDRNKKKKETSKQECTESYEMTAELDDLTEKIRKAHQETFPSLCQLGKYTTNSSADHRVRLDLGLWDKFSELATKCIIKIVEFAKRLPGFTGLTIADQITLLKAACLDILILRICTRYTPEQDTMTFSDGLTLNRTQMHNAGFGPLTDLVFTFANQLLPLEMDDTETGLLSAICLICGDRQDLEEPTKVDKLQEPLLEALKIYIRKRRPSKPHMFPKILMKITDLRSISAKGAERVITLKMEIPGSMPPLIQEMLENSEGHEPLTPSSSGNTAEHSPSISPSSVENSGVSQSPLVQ
Sequence of Peroxisome proliferator-activated receptor gamma (Homo sapiens) (P37231 whole entry, looked up, the tested form may be a part): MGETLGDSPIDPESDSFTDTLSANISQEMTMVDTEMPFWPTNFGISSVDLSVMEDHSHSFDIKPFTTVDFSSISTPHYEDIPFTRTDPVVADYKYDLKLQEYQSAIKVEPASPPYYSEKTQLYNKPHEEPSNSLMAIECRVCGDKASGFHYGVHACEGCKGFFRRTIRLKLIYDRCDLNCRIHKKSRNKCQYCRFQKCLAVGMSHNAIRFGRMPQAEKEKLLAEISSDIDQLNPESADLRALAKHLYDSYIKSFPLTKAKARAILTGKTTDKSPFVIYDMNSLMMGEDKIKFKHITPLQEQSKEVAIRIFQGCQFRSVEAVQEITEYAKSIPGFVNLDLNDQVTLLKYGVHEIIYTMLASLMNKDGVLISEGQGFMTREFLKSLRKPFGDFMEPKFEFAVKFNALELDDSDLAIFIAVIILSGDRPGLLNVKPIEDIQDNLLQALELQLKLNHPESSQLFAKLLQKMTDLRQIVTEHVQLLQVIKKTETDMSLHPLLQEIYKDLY
Sequence of Nuclear receptor subfamily 1 group I member 2 (Homo sapiens) (O75469 whole entry, looked up, the tested form may be a part): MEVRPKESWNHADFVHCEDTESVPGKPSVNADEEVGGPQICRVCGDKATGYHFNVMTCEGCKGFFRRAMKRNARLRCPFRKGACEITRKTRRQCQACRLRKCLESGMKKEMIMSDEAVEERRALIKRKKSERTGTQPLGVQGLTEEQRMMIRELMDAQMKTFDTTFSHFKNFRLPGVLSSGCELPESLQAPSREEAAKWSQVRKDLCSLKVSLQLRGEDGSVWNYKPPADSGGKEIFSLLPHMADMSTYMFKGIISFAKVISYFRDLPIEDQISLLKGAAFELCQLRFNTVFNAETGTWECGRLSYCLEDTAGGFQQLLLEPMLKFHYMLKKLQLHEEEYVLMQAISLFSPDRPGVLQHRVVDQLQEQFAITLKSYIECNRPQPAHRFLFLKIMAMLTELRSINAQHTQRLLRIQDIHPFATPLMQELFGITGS
Sequence of Nuclear respiratory factor 1 (Homo sapiens) (Q16656 whole entry, looked up): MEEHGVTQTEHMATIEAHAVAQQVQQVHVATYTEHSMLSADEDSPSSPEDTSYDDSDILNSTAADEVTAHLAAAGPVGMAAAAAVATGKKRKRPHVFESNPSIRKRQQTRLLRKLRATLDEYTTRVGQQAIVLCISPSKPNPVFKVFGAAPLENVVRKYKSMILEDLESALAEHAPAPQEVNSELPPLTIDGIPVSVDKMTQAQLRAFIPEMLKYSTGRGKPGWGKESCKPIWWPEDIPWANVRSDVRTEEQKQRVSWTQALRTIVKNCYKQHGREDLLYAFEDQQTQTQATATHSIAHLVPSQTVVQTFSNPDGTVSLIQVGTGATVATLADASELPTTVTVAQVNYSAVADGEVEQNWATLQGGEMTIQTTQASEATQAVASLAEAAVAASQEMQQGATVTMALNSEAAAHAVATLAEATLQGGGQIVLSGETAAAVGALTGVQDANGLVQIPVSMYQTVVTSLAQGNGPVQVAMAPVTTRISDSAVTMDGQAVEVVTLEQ
Sequence of human Retinoic Acid Receptor gamma (RARg), RARG (gene 5916) (P13631 whole entry, looked up, the tested form may be a part): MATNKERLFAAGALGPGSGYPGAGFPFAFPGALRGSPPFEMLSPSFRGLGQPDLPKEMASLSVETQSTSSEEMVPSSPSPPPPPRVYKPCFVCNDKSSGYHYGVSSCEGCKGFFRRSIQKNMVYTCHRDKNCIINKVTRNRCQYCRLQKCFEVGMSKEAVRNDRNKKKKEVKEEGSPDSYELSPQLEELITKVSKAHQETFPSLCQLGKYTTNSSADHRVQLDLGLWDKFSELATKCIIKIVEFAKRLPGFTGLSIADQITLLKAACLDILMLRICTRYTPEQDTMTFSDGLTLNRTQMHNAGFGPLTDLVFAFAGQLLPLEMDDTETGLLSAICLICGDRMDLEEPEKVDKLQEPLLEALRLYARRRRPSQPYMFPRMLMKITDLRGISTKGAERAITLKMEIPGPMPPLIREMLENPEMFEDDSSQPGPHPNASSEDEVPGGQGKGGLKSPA
Sequence of Myc proto-oncogene protein (Homo sapiens) (P01106 whole entry, looked up, the tested form may be a part): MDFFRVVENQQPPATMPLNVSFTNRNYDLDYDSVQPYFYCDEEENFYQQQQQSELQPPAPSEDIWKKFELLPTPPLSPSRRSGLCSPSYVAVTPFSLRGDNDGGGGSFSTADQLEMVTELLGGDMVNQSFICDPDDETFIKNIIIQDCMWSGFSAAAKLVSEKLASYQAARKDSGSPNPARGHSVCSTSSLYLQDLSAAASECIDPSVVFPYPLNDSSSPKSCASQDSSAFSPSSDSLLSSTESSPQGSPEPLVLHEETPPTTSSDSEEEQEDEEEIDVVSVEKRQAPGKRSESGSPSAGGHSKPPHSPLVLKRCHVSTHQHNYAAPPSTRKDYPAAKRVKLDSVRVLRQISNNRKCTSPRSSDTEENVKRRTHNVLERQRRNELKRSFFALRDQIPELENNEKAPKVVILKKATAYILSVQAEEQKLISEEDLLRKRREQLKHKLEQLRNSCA
Sequence of human Peroxisome Proliferator-activated Receptor delta (PPARd), PPARD (gene 5467) (Q03181 whole entry, looked up, the tested form may be a part): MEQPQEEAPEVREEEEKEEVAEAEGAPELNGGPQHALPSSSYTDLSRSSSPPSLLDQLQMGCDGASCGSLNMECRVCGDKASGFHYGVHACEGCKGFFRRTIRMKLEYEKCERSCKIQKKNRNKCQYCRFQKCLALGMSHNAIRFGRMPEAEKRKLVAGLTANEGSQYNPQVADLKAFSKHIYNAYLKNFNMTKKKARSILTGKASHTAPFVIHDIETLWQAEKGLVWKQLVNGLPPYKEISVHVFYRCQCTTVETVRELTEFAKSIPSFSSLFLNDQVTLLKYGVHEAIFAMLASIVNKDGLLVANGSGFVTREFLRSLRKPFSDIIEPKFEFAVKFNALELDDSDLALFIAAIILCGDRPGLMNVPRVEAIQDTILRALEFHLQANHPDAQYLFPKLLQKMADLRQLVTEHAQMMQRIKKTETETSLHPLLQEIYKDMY

C=C(C)[C@@H]1CC=C(C)CC1
inactive: [1] | [2] | [3] | [4] | [5] | [6] | [7] | [8]

N#Cc1ccc(C(c2ccc(C#N)cc2)n2cncn2)cc1
inactive: [1] | [2] | [3] | [9] | [4] | [5] | [10] | [11] | [12] | [13]

C=C(C)C1CC=C(C)C(OC(C)=O)C1 (configuration not stated)
inactive: [1] | [2] | [3] | [4] | [5] | [6] | [10] | [8] | [11] | [12] | [13]

O=C(O)CC(C(=O)O)S(=O)(=O)O (configuration not stated)
inactive: [1] | [2] | [3] | [4] | [5] | [6] | [10] | [12]

CCCCCCCCCCCCCc1ccccc1
inactive: [1] | [2] | [9] | [4] | [5] | [6] | [10] | [11] | [12]

CCCCCCOc1ccc(N)cc1
inactive: [2] | [9] | [5] | [6] | [11] | [12]
active: [1] 100 µM | [4] 100 µM

COC(=O)C=Cc1ccccc1
inactive: [1] | [2] | [3] | [4] | [5] | [10] | [8] | [11] | [12] | [13]

C=CC(=O)NCOCCCC
active: [4] 66.5 µM | [11] 34.2 µM
inactive: [1] | [2] | [3] | [5] | [14] | [15] | [16] | [17] | [7] | [10] | [18] | [12]

[Cl][Eu]([Cl])[Cl]
inactive: [1] | [2] | [9] | [4] | [5] | [6] | [10] | [11] | [12]

CCCCCCCCC(CO)CCCCCC (configuration not stated)
inactive: [2] | [5] | [14] | [15] | [16] | [19] | [18] | [11] | [12] | [13]
active: [1] 117 µM | [3] 179 µM | [4] 81.3 µM | [17] 5.35 µM

CC1CCC(C(C)(C)S)C(=O)C1 (configuration not stated)
inactive: [1] | [2] | [9] | [4] | [5] | [6] | [10]
active: [11] 81.1 µM | [12] 1.89 µM

C=Cc1cccc(C)c1
inactive: [1] | [2] | [4] | [5] | [6] | [10] | [11] | [12]

c1ccc2cnccc2c1
inactive: [1] | [2] | [9] | [4] | [5] | [6] | [7] | [10] | [11] | [12]

CCC[Si](OC)(OC)OC
inactive: [1] | [2] | [9] | [4] | [5] | [6] | [10] | [20] | [8] | [12] | [13]

CC(=O)OC/C=C(/C)CCC=C(C)C
inactive: [1] | [2] | [4] | [5] | [6] | [7] | [8] | [11] | [12]

Cn1cccc1
inactive: [1] | [9] | [5] | [6] | [10] | [8] | [11] | [12]
active: [2] 26.2 µM | [4] 29.5 µM

Cc1c(C(=O)c2c[nH]n(C)c2=O)ccc(S(C)(=O)=O)c1C1=NOCC1
inactive: [1] | [2] | [9] | [4] | [5] | [6] | [8] | [12]

OCCCc1ccccc1
inactive: [1] | [2] | [9] | [4] | [5] | [6] | [10] | [8] | [11] | [12] | [13]

CC1C(C)(C)C2=C(C(=O)CCC2)C1(C)C (configuration not stated)
active: [12] 7.68 µM
inactive: [1] | [2] | [9] | [4] | [5] | [6] | [7] | [20] | [8] | [11] | [13]

COC(Cc1ccccc1)OC
inactive: [1] | [2] | [3] | [4] | [5] | [7] | [11]

CCCCc1ccc(Cl)cc1
inactive: [1] | [2] | [4] | [5] | [6] | [10] | [11] | [12]

CC(C)C(=O)OCCOc1ccccc1
inactive: [1] | [2] | [9] | [4] | [5] | [6] | [10]

Cc1c(Cl)cccc1Cl
inactive: [1] | [3] | [9] | [4] | [5]

O=C(C=Cc1ccccc1)OCCc1ccccc1
active: [4] 20.4 µM | [11] 3.05 µM
inactive: [1] | [2] | [9] | [5] | [6] | [12]

Cc1noc(NS(=O)(=O)c2ccc(N)cc2)c1C
inactive: [1] | [2] | [9] | [4] | [5] | [6] | [20] | [8]
